Assay results as given in PubChem BioAssay (NCATS).
Records with an inconclusive call do not appear. Where a call stands in place of a potency, no number is given. Unmarked numbers belong to inactive results. Activity calls are given as the source filed them. The call rests on the fitted dose curve; in most records, active means well fitted curve in the direction sought with a large enough effect; inconclusive means small, poorly fitted or top-dose-only effect, or another doubt; inactive means no such curve, though single readings can be large; an effect the other way counts as inactive or inconclusive.

Assays:
[1] = tested on: HeLa; assay: Primary qHTS to identify gynecologic anti-cancer compounds using libraries of approved drugs and bioactive compounds (AID 1345084); settings: Gynecologic cancer cell panel viability, ATPlite luminescence, 48 h; series mostly up to 57.5 µM; further: nearly all actives have a fitted effect of over 55% in size
Procedure, shortened: (§1)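 Cells, 1,000 per well, were allowed to settle for 16 h at 37 C before compound addition. Five concentrations were tested for 48 h, and viability was read by ATPlite luminescence after 15 min at room temperature.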

[2] = tested on: PA-1; assay: as above; settings: Gynecologic cancer cell panel viability, ATPlite luminescence, 48 h; series mostly up to 57.5 µM
Procedure, shortened: as §1

[3] = tested on: SKOV3; assay: as above; settings: Gynecologic cancer cell panel viability, ATPlite luminescence, 48 h; series mostly up to 57.5 µM
Procedure, shortened: as §1

[4] = tested on: OV90; assay: as above; settings: Gynecologic cancer cell panel viability, ATPlite luminescence, 48 h; series mostly up to 57.5 µM
Procedure, shortened: as §1

[5] = tested on: Tov-21-G; assay: as above; settings: Gynecologic cancer cell panel viability, ATPlite luminescence, 48 h; series mostly up to 57.5 µM
Procedure, shortened: as §1

[6] = tested on: Tov112D; assay: as above; settings: Gynecologic cancer cell panel viability, ATPlite luminescence, 48 h; series mostly up to 57.5 µM
Procedure, shortened: as §1

[7] = Drug repurposing screens with cells derived from glioblastoma tumor samples (AID 1345199); settings: GBM patient neurospheres viability, ATP luminescence, 48 h; further: nearly all actives have a fitted effect of over 40% in size
Procedure, shortened: (§2)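 Primary testing used CD133+ neurospheres from four GBM patients, seven concentrations, 48 h exposure and ATP-based viability; confirmation added three slower-growing patient lines.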

[8] = tested on: astro; assay: as above; settings: viability, ATP luminescence, 48 h; series mostly up to 45.9 µM
Procedure, shortened: as §2

[9] = tested on: Hek293T; assay: Primary qHTS to identify gynecologic anti-cancer compounds using libraries of approved drugs and bioactive compounds (AID 1345084); settings: Gynecologic cancer cell panel viability, ATPlite luminescence, 48 h, control line for the selectivity index; series mostly up to 57.5 µM; further: nearly all actives have a fitted effect of over 55% in size
Procedure, shortened: as §1

[10] = tested on: JEG-3; assay: as above; settings: Gynecologic cancer cell panel viability, ATPlite luminescence, 48 h; series mostly up to 57.5 µM
Procedure, shortened: as §1

[11] = at 20 µM (top of the series), tumour line C
[12] = at 45.9 µM (top of the series), tumour line B
[13] = at 45.9 µM (top of the series), tumour line D
[14] = at 46.1 µM (top of the series), tumour line C
[15] = at 46 µM (top of the series), tumour line A
[16] = at 21.2 µM (top of the series), tumour line B
[17] = at 21.2 µM (top of the series), tumour line D
[18] = at 21.3 µM (top of the series), tumour line A
Potency means the concentration at half of the fitted maximal effect.

O=C(O)c1ccc(-n2nc(-c3ccccc3O)nc2-c2ccccc2O)cc1
Potency [1]: inactive | Potency [2]: 8910 nM (active) | Potency [3]: inactive

COC(=O)Nc1nc2ccc(Sc3ccccc3)cc2[nH]1
Potency [1]: 2240 nM (active) | Potency [4]: 10000 nM (active) | Potency [2]: 1410 nM (active) | Potency [5]: 2820 nM (active) | Potency [6]: 1410 nM (active) | activity, negative = cell killing [7, 11]: -28.6% | Potency ([7]; tumour line A): 224 nM (active) | Potency [8]: 631 nM (active)

COc1cc([C@@H]2c3cc4c(cc3[C@H](O)[C@H]3COC(=O)[C@H]23)OCO4)cc(OC)c1OC
Potency [1]: 100 nM (active) | Potency [4]: 355 nM (active) | Potency [5]: 199 nM (active)

COc1ncnc(NS(=O)(=O)c2ccc(N)cc2)c1OC
Potency [9]: inactive | Potency [10]: inactive | Potency [4]: inactive | Potency [2]: inactive | Potency [3]: inactive | Potency [5]: inactive | Potency [6]: inactive | activity, negative = cell killing [7, 12]: -5.91% | activity, negative = cell killing [7, 13]: -22.1% | activity, negative = cell killing [7, 14]: -21.2%

CC[C@H](NC(C)C)[C@H](O)c1ccc(O)c2[nH]c(=O)ccc12
Potency [9]: inactive | Potency [10]: inactive | Potency [4]: inactive | Potency [2]: inactive | Potency [3]: inactive | Potency [5]: inactive | Potency [6]: inactive | activity, negative = cell killing [7, 12]: -9.21% | activity, negative = cell killing [7, 13]: -7.02% | activity, negative = cell killing [7, 15]: -27% | activity, negative = cell killing [7, 14]: 18.7% | Potency [8]: inactive

CCCCOc1ccc(CC(=O)NO)cc1
Potency [1]: inactive | Potency [9]: inactive | Potency [4]: inactive | activity, negative = cell killing [7, 11]: 38.6% | activity, negative = cell killing [7, 16]: -16.2% | activity, negative = cell killing [7, 17]: -14.5% | Potency ([7]; tumour line A): 11200 nM (active) | Potency [8]: inactive

N=C(N)c1ccc(OCCCCCOc2ccc(C(=N)N)cc2)cc1
Potency [1]: inactive | Potency [10]: inactive | Potency [2]: 5010 nM (active) | Potency [5]: inactive | Potency [6]: inactive

OC(Cn1cncn1)(Cn1cncn1)c1ccc(F)cc1F
Potency [9]: inactive | Potency [10]: inactive | Potency [4]: inactive | Potency [2]: inactive | Potency [3]: inactive | Potency [5]: inactive | Potency [6]: inactive | activity, negative = cell killing [7, 12]: -6.67% | activity, negative = cell killing [7, 13]: -19.6% | activity, negative = cell killing [7, 15]: -17.5% | activity, negative = cell killing [7, 14]: -6.89% | Potency [8]: inactive

COc1cccc(N(C)C(=S)Oc2ccc3c(c2)CCCC3)n1
Potency [9]: inactive | Potency [10]: inactive | Potency [4]: inactive | Potency [2]: inactive | Potency [3]: inactive | Potency [5]: inactive | Potency [6]: inactive | activity, negative = cell killing [7, 14]: -18.5% | Potency ([7]; tumour line A): 12600 nM (active) | Potency ([7]; tumour line D): 17800 nM (active)

CNC1CCCN(c2c(F)cc3c(=O)c(C(=O)O)cn(C4CC4)c3c2OC)C1 (stereo not drawn)
Potency [9]: inactive | Potency [10]: inactive | Potency [4]: inactive | Potency [2]: inactive | Potency [3]: inactive | Potency [5]: inactive | Potency [6]: inactive | activity, negative = cell killing [7, 12]: 0.798% | activity, negative = cell killing [7, 13]: -8.95% | activity, negative = cell killing [7, 15]: -37.3% | activity, negative = cell killing [7, 14]: -5.21% | Potency [8]: inactive

CC(C(=O)O)c1ccc2c(c1)CC(=O)c1ccccc1S2 (stereo not drawn)
Potency [9]: inactive | Potency [10]: inactive | Potency [4]: inactive | Potency [2]: inactive | Potency [3]: inactive | Potency [5]: inactive | Potency [6]: inactive | activity, negative = cell killing [7, 12]: -3.56% | activity, negative = cell killing [7, 13]: -21.1% | activity, negative = cell killing [7, 15]: -9.77% | activity, negative = cell killing [7, 14]: 5.54%

Nc1[nH]c(=O)ncc1F
Potency [9]: inactive | Potency [10]: inactive | Potency [4]: inactive | Potency [2]: inactive | Potency [3]: inactive | Potency [5]: inactive | Potency [6]: inactive | activity, negative = cell killing [7, 11]: 6.56% | activity, negative = cell killing [7, 16]: -3.24% | activity, negative = cell killing [7, 17]: -9.05% | activity, negative = cell killing [7, 18]: -15% | Potency [8]: inactive

COc1ccccc1OCC(O)COC(N)=O (stereo not drawn)
Potency [9]: inactive | Potency [10]: inactive | Potency [4]: inactive | Potency [2]: inactive | Potency [3]: inactive | Potency [5]: inactive | Potency [6]: inactive | activity, negative = cell killing [7, 11]: -0.35% | activity, negative = cell killing [7, 16]: -3.25% | activity, negative = cell killing [7, 17]: -10.3% | activity, negative = cell killing [7, 18]: -18% | Potency [8]: inactive
